# Assay results: paper PMC6579518
# Assays:
# [1] = biological target: Cytoplasmic 60S subunit biogenesis factor REI1 (UniProt P38344); experiment: cross-link between two proteins; cross-linking mass spectrometry
# [2] = biological target: Large ribosomal subunit protein eL18A (UniProt P0CX49); experiment: as above
# [3] = biological target: Large ribosomal subunit protein eL19A (UniProt P0CX82); experiment: as above
# [4] = biological target: Large ribosomal subunit protein uL2A (UniProt P0CX45); experiment: as above
# Large subunit GTPase 1 = Large subunit GTPase 1 (UniProt P53145); experiment: as above
# [5] = biological target: Large ribosomal subunit protein eL20A (UniProt P0CX23); experiment: as above
# [6] = biological target: rRNA biogenesis protein RRP5 (UniProt Q05022); experiment: as above
# [7] = biological target: Large ribosomal subunit protein eL32 (UniProt P38061); experiment: as above
# [8] = biological target: Large ribosomal subunit protein eL37A (UniProt P49166); experiment: as above
# [9] = biological target: Large ribosomal subunit protein uL13B (UniProt P26785); experiment: as above
# [10] = biological target: Shuttling pre-60S factor ECM1 (UniProt P39715); experiment: as above
# [11] = biological target: Nucleolar GTP-binding protein 1 (UniProt Q02892); experiment: as above
# [12] = biological target: Probable metalloprotease ARX1 (UniProt Q03862); experiment: as above
# [13] = biological target: Proteasome-interacting protein CIC1 (UniProt P38779); experiment: as above
# [14] = biological target: Pumilio homology domain family member 6 (UniProt Q04373); experiment: as above
# UPF0642 protein YBL028C = UPF0642 protein YBL028C (UniProt P38202); experiment: as above
# [15] = biological target: WD repeat-containing protein JIP5 (UniProt Q06214); experiment: as above
# [16] = biological target: U3 small nucleolar RNA-associated protein 22 (UniProt P53254); experiment: cross-link between two proteins; affinity purification or IP with mass spectrometry; cross-linking mass spectrometry
# Chain of Large ribosomal subunit protein eL43A, P0CX25 (P0CX25 whole entry): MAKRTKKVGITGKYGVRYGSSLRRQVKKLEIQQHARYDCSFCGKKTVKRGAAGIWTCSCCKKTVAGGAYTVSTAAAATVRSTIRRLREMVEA
# Chain of Probable metalloprotease ARX1 (Q03862 whole entry): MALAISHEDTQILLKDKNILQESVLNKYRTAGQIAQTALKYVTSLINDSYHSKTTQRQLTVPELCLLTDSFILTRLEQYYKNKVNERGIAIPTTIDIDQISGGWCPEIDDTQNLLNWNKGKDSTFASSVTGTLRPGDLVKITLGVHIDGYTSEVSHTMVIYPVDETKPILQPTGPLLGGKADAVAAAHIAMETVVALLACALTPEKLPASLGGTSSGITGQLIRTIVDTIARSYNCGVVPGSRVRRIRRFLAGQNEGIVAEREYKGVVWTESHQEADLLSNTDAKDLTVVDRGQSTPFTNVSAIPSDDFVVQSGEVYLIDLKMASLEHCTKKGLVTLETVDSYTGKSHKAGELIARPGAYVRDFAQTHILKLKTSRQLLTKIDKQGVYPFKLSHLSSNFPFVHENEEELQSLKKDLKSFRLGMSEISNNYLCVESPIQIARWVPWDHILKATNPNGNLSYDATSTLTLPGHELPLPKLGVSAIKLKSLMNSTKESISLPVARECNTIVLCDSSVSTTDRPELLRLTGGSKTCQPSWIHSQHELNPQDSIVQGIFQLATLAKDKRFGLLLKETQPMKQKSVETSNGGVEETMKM
# Chain of UPF0642 protein YBL028C (P38202 whole entry): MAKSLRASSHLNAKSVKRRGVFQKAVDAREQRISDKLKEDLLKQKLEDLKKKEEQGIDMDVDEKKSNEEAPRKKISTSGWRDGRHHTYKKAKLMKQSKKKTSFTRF
# Chain of Large subunit GTPase 1 (P53145 whole entry): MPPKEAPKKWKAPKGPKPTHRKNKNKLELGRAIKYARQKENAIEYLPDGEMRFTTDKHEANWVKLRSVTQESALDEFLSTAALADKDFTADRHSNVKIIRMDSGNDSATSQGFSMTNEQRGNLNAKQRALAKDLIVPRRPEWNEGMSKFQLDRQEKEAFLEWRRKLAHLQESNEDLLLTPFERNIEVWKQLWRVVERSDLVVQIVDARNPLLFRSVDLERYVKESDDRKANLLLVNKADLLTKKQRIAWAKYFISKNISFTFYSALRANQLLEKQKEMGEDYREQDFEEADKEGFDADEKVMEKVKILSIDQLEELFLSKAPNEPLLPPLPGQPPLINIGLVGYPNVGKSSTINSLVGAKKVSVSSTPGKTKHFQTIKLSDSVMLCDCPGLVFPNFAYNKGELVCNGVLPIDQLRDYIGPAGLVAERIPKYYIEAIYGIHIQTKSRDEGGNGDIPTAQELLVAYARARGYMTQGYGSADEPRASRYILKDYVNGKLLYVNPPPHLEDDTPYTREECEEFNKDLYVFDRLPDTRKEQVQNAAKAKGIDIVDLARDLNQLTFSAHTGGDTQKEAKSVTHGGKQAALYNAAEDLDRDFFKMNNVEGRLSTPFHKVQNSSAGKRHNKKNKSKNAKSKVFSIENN
# Chain of Large ribosomal subunit protein eL19A (P0CX82 whole entry): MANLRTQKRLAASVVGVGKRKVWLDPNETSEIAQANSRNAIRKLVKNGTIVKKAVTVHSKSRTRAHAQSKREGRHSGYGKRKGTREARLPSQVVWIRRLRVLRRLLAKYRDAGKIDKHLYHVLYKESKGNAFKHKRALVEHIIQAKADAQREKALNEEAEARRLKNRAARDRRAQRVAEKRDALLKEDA
# Chain of Large ribosomal subunit protein eL20A (P0CX23 whole entry): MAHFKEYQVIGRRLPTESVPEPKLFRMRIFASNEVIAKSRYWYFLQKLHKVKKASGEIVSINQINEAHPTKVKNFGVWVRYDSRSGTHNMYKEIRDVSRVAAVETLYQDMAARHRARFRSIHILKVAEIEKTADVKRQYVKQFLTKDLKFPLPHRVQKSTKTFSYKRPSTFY
# Chain of Large ribosomal subunit protein uL2A, P0CX45 (P0CX45 whole entry): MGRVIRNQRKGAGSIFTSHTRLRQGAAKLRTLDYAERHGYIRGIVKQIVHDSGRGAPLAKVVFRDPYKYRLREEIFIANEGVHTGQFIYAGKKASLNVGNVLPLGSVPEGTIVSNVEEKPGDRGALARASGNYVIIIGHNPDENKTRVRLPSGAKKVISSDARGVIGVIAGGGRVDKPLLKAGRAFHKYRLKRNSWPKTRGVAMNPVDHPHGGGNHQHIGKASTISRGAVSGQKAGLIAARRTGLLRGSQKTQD
# Chain of Large ribosomal subunit protein uL2A (P0CX45 whole entry): as above
# Chain of Large ribosomal subunit protein eL18A (P0CX49 whole entry): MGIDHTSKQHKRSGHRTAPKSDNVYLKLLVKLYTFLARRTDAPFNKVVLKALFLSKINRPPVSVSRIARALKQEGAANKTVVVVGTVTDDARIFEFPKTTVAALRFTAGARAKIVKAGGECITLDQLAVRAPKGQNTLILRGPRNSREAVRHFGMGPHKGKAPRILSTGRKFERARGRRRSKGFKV
# Chain of Heat shock protein SSA1, P10591 (P10591 whole entry): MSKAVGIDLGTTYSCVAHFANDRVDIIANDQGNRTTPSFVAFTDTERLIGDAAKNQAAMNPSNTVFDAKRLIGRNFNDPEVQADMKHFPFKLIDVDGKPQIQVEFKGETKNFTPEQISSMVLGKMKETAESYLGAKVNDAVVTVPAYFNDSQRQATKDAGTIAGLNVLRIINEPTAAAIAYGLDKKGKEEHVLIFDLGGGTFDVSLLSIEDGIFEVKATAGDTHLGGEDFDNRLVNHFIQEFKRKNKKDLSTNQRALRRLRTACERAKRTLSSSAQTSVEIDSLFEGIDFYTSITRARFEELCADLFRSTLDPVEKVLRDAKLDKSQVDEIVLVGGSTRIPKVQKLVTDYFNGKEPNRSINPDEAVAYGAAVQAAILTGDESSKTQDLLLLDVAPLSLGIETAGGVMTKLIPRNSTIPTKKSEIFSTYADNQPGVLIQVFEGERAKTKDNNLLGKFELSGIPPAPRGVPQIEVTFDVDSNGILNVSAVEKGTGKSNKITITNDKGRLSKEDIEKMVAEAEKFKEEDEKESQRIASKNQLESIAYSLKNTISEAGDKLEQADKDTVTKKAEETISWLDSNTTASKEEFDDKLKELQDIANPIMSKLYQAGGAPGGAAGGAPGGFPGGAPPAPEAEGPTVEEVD
# Chain of rRNA biogenesis protein RRP5 (Q05022 whole entry): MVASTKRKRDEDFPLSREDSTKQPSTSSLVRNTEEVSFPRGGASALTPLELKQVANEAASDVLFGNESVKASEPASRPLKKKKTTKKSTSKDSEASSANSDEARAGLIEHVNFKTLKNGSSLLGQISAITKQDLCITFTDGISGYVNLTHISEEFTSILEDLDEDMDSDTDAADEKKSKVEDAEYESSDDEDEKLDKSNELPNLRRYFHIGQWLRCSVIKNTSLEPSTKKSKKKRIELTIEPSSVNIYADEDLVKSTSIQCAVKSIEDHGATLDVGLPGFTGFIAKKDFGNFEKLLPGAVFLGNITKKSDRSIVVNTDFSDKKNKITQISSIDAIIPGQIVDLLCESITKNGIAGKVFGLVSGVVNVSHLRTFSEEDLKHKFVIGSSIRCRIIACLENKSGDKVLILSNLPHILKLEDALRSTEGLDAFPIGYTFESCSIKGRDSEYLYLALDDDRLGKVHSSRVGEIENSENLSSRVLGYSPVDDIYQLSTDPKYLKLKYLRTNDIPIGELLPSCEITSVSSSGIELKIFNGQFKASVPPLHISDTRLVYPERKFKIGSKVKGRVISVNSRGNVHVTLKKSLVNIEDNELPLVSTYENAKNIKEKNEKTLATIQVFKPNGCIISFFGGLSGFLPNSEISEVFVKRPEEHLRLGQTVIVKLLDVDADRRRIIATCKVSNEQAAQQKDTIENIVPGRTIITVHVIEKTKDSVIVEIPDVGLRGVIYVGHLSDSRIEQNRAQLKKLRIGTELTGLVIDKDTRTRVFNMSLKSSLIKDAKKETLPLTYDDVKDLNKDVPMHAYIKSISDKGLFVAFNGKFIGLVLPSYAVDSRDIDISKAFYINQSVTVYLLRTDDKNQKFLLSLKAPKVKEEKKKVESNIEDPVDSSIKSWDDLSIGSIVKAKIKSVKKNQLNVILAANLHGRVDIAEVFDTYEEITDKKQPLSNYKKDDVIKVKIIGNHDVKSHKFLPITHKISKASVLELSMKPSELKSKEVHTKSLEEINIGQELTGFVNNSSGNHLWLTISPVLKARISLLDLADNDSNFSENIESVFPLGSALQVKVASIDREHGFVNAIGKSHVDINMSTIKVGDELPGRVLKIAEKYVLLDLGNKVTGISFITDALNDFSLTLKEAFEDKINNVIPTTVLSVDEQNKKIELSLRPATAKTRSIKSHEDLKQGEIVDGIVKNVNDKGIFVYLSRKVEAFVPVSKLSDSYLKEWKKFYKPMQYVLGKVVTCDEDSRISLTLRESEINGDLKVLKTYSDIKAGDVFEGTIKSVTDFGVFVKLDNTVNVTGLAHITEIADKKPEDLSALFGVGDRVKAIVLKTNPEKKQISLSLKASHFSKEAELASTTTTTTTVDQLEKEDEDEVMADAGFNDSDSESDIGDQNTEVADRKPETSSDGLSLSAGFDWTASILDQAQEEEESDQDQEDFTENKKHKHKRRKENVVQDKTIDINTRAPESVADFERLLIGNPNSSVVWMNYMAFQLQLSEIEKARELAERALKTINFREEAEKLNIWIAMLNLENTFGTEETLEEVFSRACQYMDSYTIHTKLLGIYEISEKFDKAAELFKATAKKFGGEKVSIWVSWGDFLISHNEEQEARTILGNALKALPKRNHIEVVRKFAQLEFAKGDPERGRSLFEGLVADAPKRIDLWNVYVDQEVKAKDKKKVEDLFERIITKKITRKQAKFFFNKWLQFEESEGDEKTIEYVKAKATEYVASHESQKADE
# Chain of Large ribosomal subunit protein eL37A (P49166 whole entry): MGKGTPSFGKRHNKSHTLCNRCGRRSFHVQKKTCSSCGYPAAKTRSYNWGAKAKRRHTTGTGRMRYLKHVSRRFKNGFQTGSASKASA
substance,measurement,setting,value
"Large ribosomal subunit protein eL24A, P04449",listed as a hit,[1],yes
"Large ribosomal subunit protein eL29, P05747",listed as a hit,[2],yes
"Large ribosomal subunit protein uL15, P02406",listed as a hit,[2],yes
"Large ribosomal subunit protein eL43A, P0CX25",listed as a hit,[3],yes
same,listed as a hit,[4],yes
same,listed as a hit,Large subunit GTPase 1,yes
"Ubiquitin-ribosomal protein eS31 fusion protein, P05759",listed as a hit,[3],yes
"Large ribosomal subunit protein uL30A, P05737",listed as a hit,[5],yes
same,listed as a hit,[6],yes
"Large ribosomal subunit protein eL33A, P05744",listed as a hit,[5],yes
"27S pre-rRNA (guanosine(2922)-2'-O)-methyltransferase, P25582",listed as a hit,[7],yes
"Large ribosomal subunit protein uL29A, P0CX84",listed as a hit,[8],yes
"Large ribosomal subunit protein eL15A, P05748",listed as a hit,[9],yes
"Large ribosomal subunit protein uL14A, P0CX41",listed as a hit,[4],yes
"Large ribosomal subunit protein uL2A, P0CX45",listed as a hit,Large subunit GTPase 1,yes
same,listed as a hit,[10],yes
"Pescadillo homolog, P53261",listed as a hit,[11],yes
"Large ribosomal subunit protein uL24A, P05743",listed as a hit,[12],yes
"Cytoplasmic 60S subunit biogenesis factor REI1, P38344",listed as a hit,[12],yes
"Large ribosomal subunit protein uL13A, P26784",listed as a hit,[13],yes
"Large ribosomal subunit protein uL5A, P0C0W9",listed as a hit,[14],yes
"Large ribosomal subunit protein uL3, P14126",listed as a hit,UPF0642 protein YBL028C,yes
"Large ribosomal subunit protein uL6A, P05738",listed as a hit,UPF0642 protein YBL028C,yes
"Large ribosomal subunit protein uL1A, P0CX43",listed as a hit,[15],yes
"Heat shock protein SSA1, P10591",listed as a hit,[16],yes
